# Results as given in PubChem BioAssay AID488969 (Vanderbilt High Throughput Screening Facility, 2010).
# Whole data set: some 110,000 compounds, median “z-score” near -0.1, cut for the highest 2% near 2. Only a selection was taken, and the highest values are over-represented in it overall. The source made the active and inactive calls.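 Rule for the calls: active = z-score in the third read window above 3 or below -3; inactive = the rest.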
# Biological target: Metabotropic glutamate receptor 8 (Rattus norvegicus) (UniProt P70579)
# Test: rat mGluR8 modulators via GIRK flux, primary screen, cell-based, thallium flux, HTS (AID 488969)
# Conditions: HEK293 rat mGluR8, GIRK (G protein-gated inwardly rectifying potassium channel) thallium flux, FluoZin2; at 10 µM; stronger effect = higher value; submaximal glutamate (EC20) added with thallium
# Sequence of Metabotropic glutamate receptor 8 (Rattus norvegicus) (P70579 whole entry, looked up): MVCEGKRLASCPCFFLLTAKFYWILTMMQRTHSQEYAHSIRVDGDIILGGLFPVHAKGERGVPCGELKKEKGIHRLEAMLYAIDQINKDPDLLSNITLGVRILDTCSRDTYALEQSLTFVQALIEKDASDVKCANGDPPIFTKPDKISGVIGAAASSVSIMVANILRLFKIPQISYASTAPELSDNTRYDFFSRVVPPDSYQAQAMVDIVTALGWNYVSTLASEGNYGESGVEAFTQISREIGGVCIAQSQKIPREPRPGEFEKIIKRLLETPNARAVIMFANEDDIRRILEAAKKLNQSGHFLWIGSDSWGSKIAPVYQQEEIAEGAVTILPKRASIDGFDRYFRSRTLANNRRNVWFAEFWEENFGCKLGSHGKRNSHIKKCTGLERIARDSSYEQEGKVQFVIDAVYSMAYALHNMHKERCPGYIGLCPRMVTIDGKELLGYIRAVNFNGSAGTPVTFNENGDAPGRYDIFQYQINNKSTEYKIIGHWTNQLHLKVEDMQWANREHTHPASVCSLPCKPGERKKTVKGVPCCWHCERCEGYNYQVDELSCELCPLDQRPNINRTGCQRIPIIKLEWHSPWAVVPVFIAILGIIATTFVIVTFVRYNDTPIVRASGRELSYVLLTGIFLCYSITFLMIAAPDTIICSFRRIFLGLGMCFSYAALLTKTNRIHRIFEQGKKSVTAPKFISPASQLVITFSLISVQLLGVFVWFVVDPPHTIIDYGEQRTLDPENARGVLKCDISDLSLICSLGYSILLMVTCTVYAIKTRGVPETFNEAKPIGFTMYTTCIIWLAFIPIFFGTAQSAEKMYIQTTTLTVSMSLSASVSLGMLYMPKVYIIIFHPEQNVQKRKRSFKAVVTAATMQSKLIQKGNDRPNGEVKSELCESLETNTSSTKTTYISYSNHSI
row,Compound,z-score
1,CCCC(=O)NC(Nc1cccc(C(F)(F)F)c1)C(Cl)(Cl)Cl (centres undefined),-0.917
2,CCCCn1c(SCC(=O)NCc2ccco2)nc2ccccc2c1=O,6.36 (active)
3,CC(=O)c1ccc(N2CCCC2)c(F)c1,2.4
4,O=C(Cn1c(=O)oc2cc(S(=O)(=O)N3CCCCCC3)ccc21)NC1CCCCCCC1,-0.034
5,O=C1c2cccc3cccc(c23)C(=O)N1c1ccc2ncccc2c1,-0.261
6,CN(Cc1nc2ccccc2c(=O)[nH]1)c1ccccc1,-0.0308
7,COc1ccc(Cc2c[nH]c(=O)[nH]c2=O)cc1,-0.218
8,N#Cc1ccccc1NC(=O)CNc1ccc(Cl)c(C(F)(F)F)c1,2.38
9,CC(C)CN1C(=O)NC(NC(=O)c2ccco2)(C(F)(F)F)C1=O (centres undefined),0.0372
10,CN1C(=O)c2oc3ccccc3c(=O)c2C1c1ccccn1 (centres undefined),8.59 (active)
11,O=S(=O)(NCCCc1ccccc1)c1ccc(Cl)cc1,-0.252
12,CCc1ccc(OCC(=O)NC(NC(=S)Nc2ccccc2OC)C(Cl)(Cl)Cl)cc1 (centres undefined),-0.163
13,CC1(C)Cc2c(ccc3ccccc23)C(NNC(=O)c2cccnc2)=N1,0.408
14,Cc1cccc(CSCCNC(=O)Nc2ccccc2)c1,-0.872
15,O=C(Nc1ccccc1)c1ccccc1NS(=O)(=O)c1ccc(Cl)s1,-3.39 (active)
16,Cc1ccc(NC(=S)N/N=C/c2ccc(Cl)c([N+](=O)[O-])c2)cc1,-0.0758
17,O=C(NC1CCCCC1)C(c1ccc(F)cc1)N(Cc1ccc2c(c1)OCO2)C(=O)c1cnsn1 (centres undefined),0.366
18,O=C(CNC(=S)NC(=O)c1ccco1)c1ccccc1,6.42 (active)
19,CN(C)c1ccc(CN(C(=O)COc2ccccc2)C2CCS(=O)(=O)C2)cc1 (centres undefined),-0.709
20,Cc1cc(NS(=O)(=O)c2ccc(NC(=O)Nc3ccccc3)cc2)no1,0.82
21,Cc1ccc(S(=O)(=O)N2CCOCC2)cc1NC(=O)Cn1ccsc1=N,0.262
22,CSCC[C@H](NC(=O)OC(C)(C)C)c1nnc(SCC(=O)N(C)C)o1,-0.106
23,COC(=O)Cc1ccc(NC(=O)c2ccc(C(C)(C)C)cc2)cc1,-0.0938
24,CC(C)(C)N1CC2(c3ccccc3)CN(C(C)(C)C)CC(c3ccccc3)(C1)C2=O,1.19
25,CCOc1ccccc1-c1nc(-c2ccncc2)no1,0.0712

row,Compound,z-score
1,O=[N+]([O-])c1ccc(OCCN2CCCCCC2)cc1,0.121
2,Cc1sc2ncnc(N3CCOCC3)c2c1C,-0.134
3,CCCCOC(=O)c1ccc(NC(=O)Nc2ccc(OC)c(OC)c2)cc1,-0.113
4,CC(/C=N/NC(=O)c1ccncc1)=C\c1ccc(C(C)C)cc1,-0.0873
5,COc1ccc(CNC(=O)CCCOc2cc(=O)n(C)c3ccccc23)cc1,0.0421
6,CC(C)C(=O)NC(Nc1ccccc1F)C(Cl)(Cl)Cl (centres undefined),-0.185
7,Cc1ccc(S(=O)(=O)c2ccc(C)cc2)cc1,-0.487
8,CCCNCC1C(Oc2ccc(Cl)cc2)C(=O)N1c1ccccc1C (centres undefined),1.55
9,CCc1ccc2c(c1)C1(NN=C(c3ccc(C)cc3)S1)C(=O)N2 (centres undefined),3.15 (active)
10,CC(=O)C1=C(c2ccccc2)NC(=S)NC1c1cc(Cl)c(OC(C)C)c(Cl)c1 (centres undefined),0.616
11,Fc1ccc(CCNC(=S)Nc2ccc(F)cc2)cc1,0.103
12,O=C(Cc1ccccc1)N/N=C/c1ccc(OCC(=O)Nc2ccccc2)cc1,-0.147
13,COc1ccc2cc(C(=O)NCC(=O)O)sc(=O)c2c1OC,3.42 (active)
14,C=CCNC(=O)CC(=O)N/N=C/c1ccc(F)cc1,-0.18
15,O=C(CSc1nc2cc(Cl)ccc2s1)NC1CCCc2ccccc21 (centres undefined),-0.115
16,CNC(=S)N(Cc1ccc(OC)cc1)C1CC(=O)N(c2ccc(C(=O)OC)cc2)C1=O (centres undefined),-0.228
17,S=C(Nc1ccccc1)Nc1nc2ccccc2n1CCOc1ccc(Cl)cc1,1.72
18,Fc1ccccc1N1CCN(C(c2cccs2)c2nnnn2CCc2ccccc2)CC1 (centres undefined),0.131
19,CN(C)CC1CCCCC1C1(O)c2ccccc2CSc2sccc21 (centres undefined),1.47
20,CCN1CCN(C(c2ccccc2)c2nnnn2CCc2ccc(OC)c(OC)c2)CC1 (centres undefined),0.256
21,COc1ccc(NC(=O)c2cccs2)cc1,0.303
22,CCn1c(N)c(C(=O)NCc2ccco2)sc1=S,4.44 (active)
23,COc1ccc(/C=N/NC(=O)c2ccccc2O)cc1CSc1ccccn1,0.779
24,CCc1cc2cc(C(=O)Nc3ccc(F)cc3)sc2s1,-0.0494
25,O=C(Nc1ccccc1)N1CCN(c2ccc(C(F)(F)F)cn2)CC1,-0.362

row,Compound,z-score
1,CC(=O)Nc1cccc(Oc2cc(C#N)c(C#N)cc2N2CCCCCC2)c1,2.07
2,CCOC(=O)C1CCN(C(=O)COc2ccc(Cl)cc2Cl)CC1,-0.471
3,O=c1c(O)c(-c2ccc3c(c2)OCO3)oc2ccccc12,-0.981
4,Fc1ccc(CN2C3=NCCCN3c3ccccc32)cc1,-0.37
5,Cc1cccc(OCCn2c(S(=O)(=O)O)nc3ccccc32)c1,0.0442
6,C=CCN1CCN(C(c2ccc(Cl)cc2)c2nnnn2CCc2ccc(OC)c(OC)c2)CC1 (centres undefined),2.29
7,Cc1nc2cc(NC(=O)N3c4ccccc4CC3C)ccc2n1C (centres undefined),-0.544
8,Cn1c(SCC(=O)NC(C)(C)C)nc(O)cc1=O,-0.0162
9,CCN(CC)CCC(=O)Nc1ccc2c(c1)N(C(=O)CN(CC)CC)c1ccccc1CC2,-0.214
10,O=C(CSc1nc2c(sc3ccccc32)c(=O)n1Cc1ccccc1)NCC1CCCO1 (centres undefined),0.199
11,CCC(C)NC(=O)CCc1c(C)nc2nc(-c3cc(OC)cc(OC)c3)nn2c1C (centres undefined),-0.148
12,COc1ccc(CN(C)CC(=O)NC(=O)NCc2ccccc2)cc1OC,5.52 (active)
13,CC(C)Cc1cc(C(=O)Nc2sc3c(c2C#N)CCC3)no1,1.32
14,COc1ccc(OC)c(NS(=O)(=O)c2cc(OC)ccc2OC)c1,-0.0402
15,CCCCn1c(CN(C)Cc2ccccc2)nc2c1c(=O)n(C)c(=O)n2C,0.165
16,Cc1ccc(C)c(NC(=S)c2nc3ccccc3s2)c1,8.98 (active)
17,CC(C)COP(=O)(OCC(C)C)C(O)c1ccc(F)cc1 (centres undefined),0.263
18,CC1CC(C)(C)Nc2ccc(OC(=O)c3ccco3)cc21 (centres undefined),2.2
19,COc1ccc(NC(=O)Cn2nnc(-c3ccccc3F)n2)cc1Cl,0.202
20,O=C(Nc1ccc(N2CCN(C(=O)c3ccco3)CC2)cc1)c1ccc2c(c1)OCO2,0.192
21,O=C(Nn1c(SCc2ccccc2F)nc2ccsc2c1=O)c1ccccc1,-0.0125
22,S=c1[nH]nc(-c2cc(-c3ccco3)[nH]n2)n1-c1ccccc1,-0.141
23,COc1cccc(C2=NN(C(=O)c3ccccc3)C(O)(C(F)(F)F)C2)c1 (centres undefined),2.79
24,Oc1ccccc1C1=Nc2ccccc2N=C(c2cccs2)C1,0.0299
